Results as given in PubChem BioAssay (Tox21).
Inconclusive results are not listed. Unmarked numbers belong to inactive results. The source made the active and inactive calls. Calls come from the whole dose curve.

assay: qHTS assay for small molecule disruptors of the mitochondrial membrane potential - cell viability (AID 720634); conditions: HepG2 viability, ATP luminescence (CellTiter-Glo), 1 h; series mostly up to 83.2 µM; activity change, negative = cytotoxicity: at the top concentration;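 note: human HepG2 liver cancer cells; nearly all actives have a fitted effect of over 20% in size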
Source text: U.S. Tox21 Program National Center for Advancing Translational Sciences [NCATS] NIH Chemical Genomics Center [NCGC] U.S. Environmental Protection Agency [EPA] National Institutes of Environmental Health Sciences [NIEHS] National Toxicology Program [NTP] U.S. Food and Drug Administration [FDA] Tox21 Assay Overview: Mitochondrial membrane potential (MMP), one of the parameters for mitochondrial function, is generated by mitochondrial electron transport chain that creates an electrochemical gradient by a series of redox reactions. This gradient drives the synthesis of ATP, a crucial molecule for various cellular processes. Measuring MMP in living cells is commonly used to assess the effect of chemicals on mitochondrial function; decreases in MMP can be detected using lipophilic cationic fluorescent dyes. […] The dye accumulates in the mitochondria of healthy cells as aggregates, with red fluorescence. The mitochondrial potential decreases and the dye could not accumulate in the mitochondria and remains in the cytoplasm in monomers, with green fluorescence. In addition to the mitochondrial potential assay, these cells were also used to test the cytotoxicity by determining the cell viability in the culture based on the quantitation of ATP present. The cytotoxicity was measured in the same assay well of MMP assay.
Tox21 Assay Protocol Summary: 2,000 HepG2 cells in 5 uL/well were dispensed into black, clear-bottom 1536-well plates using a Multidrop Combi (Thermo Scientific) dispenser. The assay plates were incubated for an overnight at 37 C to allow cells to attach to the wells, followed by the transfer of 23 nL compound or DMSO vehicle by a pin tool (Kalypsys). The plates were incubated for 1 hr at 37 C and 5% CO2, followed by the addition of 5 uL of 2X m-MPI dye into each well using Flying Reagent Dispenser (Aurora Discovery) and then CellTiter-Glo reagent was added at 4 uL/well and incubated 30 min at room temperature. Then luminescence intensity was quantified on a ViewLux CCD-based plate reader.
% is set by controls: 0 for no effect and ±100 for the full control effect.

**Q.** For `CCCCc1c(C)nc(NCC)[nH]c1=O`, which “activity change, negative = cytotoxicity” value is on record?
**A.** -11.9%

**Q.** With `CS(=O)(=O)c1cc(C(F)(F)F)ccc1C(=O)c1cnoc1C1CC1` as the compound, how does the “activity change, negative = cytotoxicity” value read?
**A.** -12%

**Q.** Which “activity change, negative = cytotoxicity” value does the source give for `NC(=O)O` here?
**A.** 3.94%

**Q.** Which “activity change, negative = cytotoxicity” value does the source give for `CCN(CC)C(C)C(=O)c1ccccc1` (stereo not given) here?
**A.** -4.34%

**Q.** Which “activity change, negative = cytotoxicity” value does the source give for `OCCBr` here?
**A.** 10.1%

**Q.** For `CCCCCCBr`, which “activity change, negative = cytotoxicity” value is on record?
**A.** -2.89% [at 95.3 µM]

**Q.** Which Potency does the source give for `CCN(CC)C(=O)[C@@H]1C=C2c3cccc4[nH]cc(c34)C[C@H]2N(C)C1` here?
**A.** inactive

**Q.** Which “activity change, negative = cytotoxicity” value does the source give for `OC(c1ccc(F)cc1)(c1cncnc1)c1ccccc1Cl` (stereo not given) here?
**A.** 7.86%

**Q.** Which “activity change, negative = cytotoxicity” value does the source give for `CC1CCC(=O)O1` (stereo not given) here?
**A.** 6.48%

**Q.** For `COc1cc2c(cc1OC)[C@@]13CCN4CC5=CCO[C@H]6CC(=O)N2[C@H]1[C@H]6[C@H]5C[C@H]43`, which Potency is on record?
**A.** inactive

**Q.** With `COC(=O)C(C)Oc1ccc(Oc2ccc(Cl)cc2Cl)cc1` (stereo not given) as the compound, how does the “activity change, negative = cytotoxicity” value read?
**A.** -7.42%

**Q.** For `CNC(=O)Oc1ccc(N(C)C)c(C)c1`, which “activity change, negative = cytotoxicity” value is on record?
**A.** 17.8%

**Q.** Which “activity change, negative = cytotoxicity” value does the source give for `Cc1ncsc1CCCl` here?
**A.** 12.8%

**Q.** Which “activity change, negative = cytotoxicity” value does the source give for `CC(C)(C)OC(=O)c1ncn2c1[C@@H]1CCCN1C(=O)c1c(Br)cccc1-2` here?
**A.** -1.74%

**Q.** Which “activity change, negative = cytotoxicity” value does the source give for `CC(N)=S` here?
**A.** 7.47%

**Q.** With `CCN(Cc1ccc(Cl)nc1)/C(=C/[N+](=O)[O-])NC` as the compound, how does the “activity change, negative = cytotoxicity” value read?
**A.** -3.8%

**Q.** With `O=C(CCN1CC1)OCC(CO)(COC(=O)CCN1CC1)COC(=O)CCN1CC1` as the compound, how does the “activity change, negative = cytotoxicity” value read?
**A.** 9.81%

**Q.** For `CCCCc1ccc(O)cc1`, which “activity change, negative = cytotoxicity” value is on record?
**A.** -13.8%

**Q.** Which “activity change, negative = cytotoxicity” value does the source give for `N#CCBr` here?
**A.** 8.8% [at 95.3 µM]

**Q.** For `OC(Cn1cncn1)(c1ccc(F)cc1)c1ccccc1F` (stereo not given), which “activity change, negative = cytotoxicity” value is on record?
**A.** 15.3%

**Q.** Which “activity change, negative = cytotoxicity” value does the source give for `CC(C=O)Cc1ccc2c(c1)OCO2` (stereo not given) here?
**A.** -10.2%

**Q.** With `O=C(O)c1ccc2[nH]cc(CCCCN3CC=C(c4ccccc4)CC3)c2c1` as the compound, how does the “activity change, negative = cytotoxicity” value read?
**A.** -2.58%

**Q.** For `CC(Oc1ccc(Oc2ncc(C(F)(F)F)cc2Cl)cc1)C(=O)O` (stereo not given), which “activity change, negative = cytotoxicity” value is on record?
**A.** -12.6%

**Q.** For `ClC(Cl)C(Cl)Cl`, which “activity change, negative = cytotoxicity” value is on record?
**A.** 5.65% [at 95.3 µM]

**Q.** Which “activity change, negative = cytotoxicity” value does the source give for `O=C(O)c1cccc(Cl)c1` here?
**A.** 6.74%

**Q.** With `CC1(C)C(=O)NC(=O)NC1=O` as the compound, how does the “activity change, negative = cytotoxicity” value read?
**A.** 15.7%

**Q.** For `C(CCOCC1CO1)COCC1CO1` (stereo not given), which “activity change, negative = cytotoxicity” value is on record?
**A.** 5.19%

**Q.** For `CNCC(=O)c1ccc(O)c(O)c1`, which “activity change, negative = cytotoxicity” value is on record?
**A.** 3.82%

**Q.** For `CCCCN(CCCCO)N=O`, which “activity change, negative = cytotoxicity” value is on record?
**A.** 10%

**Q.** For `CCOP(=O)(N=C1SCCS1)OCC`, which “activity change, negative = cytotoxicity” value is on record?
**A.** 7.38%

**Q.** For `CC(=O)C(Cl)Cl`, which “activity change, negative = cytotoxicity” value is on record?
**A.** 4.82% [at 95.3 µM]

**Q.** Which “activity change, negative = cytotoxicity” value does the source give for `CC(Cl)(Cl)[N+](=O)[O-]` here?
**A.** 1.23%

**Q.** For `COc1cc(OC)nc(Oc2cccc(Oc3nc(OC)cc(OC)n3)c2C(=O)O)n1`, which “activity change, negative = cytotoxicity” value is on record?
**A.** -2.29%

**Q.** With `CCCCOC(=O)c1ccccc1C(=O)O` as the compound, how does the “activity change, negative = cytotoxicity” value read?
**A.** 8.54%

**Q.** For `COP(=S)(OC)Oc1c(Cl)cc(C)cc1Cl`, which “activity change, negative = cytotoxicity” value is on record?
**A.** -18.6%

**Q.** Which “activity change, negative = cytotoxicity” value does the source give for `O=[N+]([O-])c1ccc2c3c(cccc13)CC2` here?
**A.** -13.1%

**Q.** Which “activity change, negative = cytotoxicity” value does the source give for `CCOP(=S)(OCC)Oc1nc(Cl)n(C(C)C)n1` here?
**A.** -1.76%

**Q.** Which “activity change, negative = cytotoxicity” value does the source give for `CC1CN1P(=O)(N1CC1C)N1CC1C` (stereo not given) here?
**A.** 10.3%

**Q.** With `N#CC(O)c1ccccc1` (stereo not given) as the compound, how does the “activity change, negative = cytotoxicity” value read?
**A.** 3.38%

**Q.** Which “activity change, negative = cytotoxicity” value does the source give for `Nc1cnn(-c2ccccc2)c(=O)c1Cl` here?
**A.** 12.1%
